The results in this text go back to PubChem BioAssay (Tox21).

Results filed as inconclusive are left out. A number with no mark means an inactive call. Activity calls are given as the source filed them. Unless noted, the call rests on the fitted dose curve; in most records, active means well fitted curve in the direction sought with a large enough effect in the repeat runs; inconclusive means weak or mixed curves; inactive means no such curve, though single readings can be large; an effect the other way counts as inactive or inconclusive.

A short description of assay [1]: qHTS assay to identify small molecule antagonists of the estrogen related receptor (ERR) signaling pathway from Tox21 library - cell viability counter screen (AID 1224834). Further: nearly all actives have a fitted effect of over 30% in size. Further: potency means the concentration at half of the fitted maximal effect. Put shortly: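 CellTiter-Fluor fluorescence measured; ERR cells; 17.5 h compound incubation at 37 C; 30 min reagent step.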
The target in assay [2] is Luciferin 4-monooxygenase (Photinus pyralis) (UniProt P08659). The assay is described as follows: qHTS assay to identify small molecule inhibitors of firefly luciferase (AID 1224835). Further: nearly all actives have a fitted effect of over 25% in size. Further: potency means the concentration at half of the fitted maximal effect. An outline of the steps: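 Quantitative HTS format; KM concentrations of both substrates. Purified P. pyralis FLuc activity quantified from luminescence images.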
Assay [3] is described as follows: qHTS assay to identify small molecule agonists of the constitutive androstane receptor (CAR) signaling pathway - cell viability counter screen (AID 1224836). Further: nearly all actives have a fitted effect of over 45% in size. Further: potency means the concentration at half of the fitted maximal effect. An outline of the steps: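 Double-stable HepG2 hepatoma cells (hCAR plus CYP2B6-2.2kb) are treated for 23 h at 37 C with test compounds in 15-point concentration series. PK11195 at 0.75 uM final is co-added. Cell viability is quantified by CellTiter-Fluor.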

A short description of assay [4]: qHTS assay to identify small molecule antagonists of the constitutive androstane receptor (CAR) signaling pathway - cell viability counter screen (AID 1224837). Further: nearly all actives have a fitted effect of over 45% in size. Further: potency means the concentration at half of the fitted maximal effect. Put shortly: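 Using CellTiter-Fluor, viability is scored in HepG2 cells stably carrying hCAR and a 2.2kb CYP2B6 reporter after 23 hr compound exposure across 15 concentrations, with CITCO present at 50 nM.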

The target in assay [5] is Nuclear receptor subfamily 1 group I member 3 (Homo sapiens) (UniProt Q14994). The assay can be described thus: qHTS assay to identify small molecule antagonists of the constitutive androstane receptor (CAR) signaling pathway (AID 1224838).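 Further: HepG2 cells stably expressing hCAR with CYP2B6 luciferase reporter stimulated by CITCO; nearly all actives have a fitted effect of over 40% in size.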 Further: potency means the concentration at half of the fitted maximal effect. Put shortly:
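Reporter luminescence was quantified after 24 h exposure of hCAR/CYP2B6-2.2kb double-stable HepG2 cells to compounds at 15 concentrations in the presence of 50 nM CITCO final.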

The target is the same in assay [6]. The assay can be described thus: qHTS assay to identify small molecule agonists of the constitutive androstane receptor (CAR) signaling pathway (AID 1224839). Further: series mostly up to about 92 µM; nearly all actives have a fitted effect of over 15% in size. Put shortly: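 Readout: firefly luciferase luminescence via ONE-Glo. System: HepG2 double-stable for hCAR and CYP2B6-2.2kb. Conditions: 15-point compound titration, PK11195 at 0.75 uM final, 24 h incubation.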

A short description of assay [7]: qHTS assay to identify small molecule antagonists of the estrogen related receptor signaling pathway with the pleiotropic PPARgamma coactivator (PGC) from Tox21 10K library - cell viability counter screen (AID 1224840; active means well fitted cell-killing curve with a large enough effect in the repeat runs, not every such curve was filed as active; further: nearly all actives have a fitted effect of over 40% in size; further: potency means the concentration at half of the fitted maximal effect). Put shortly: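 Here the PGC/ERR cells serve as a cytotoxicity control: they are exposed to compounds for 17.5 hours at 37 C, and live-cell signal is quantified using CellTiter-Fluor fluorescence.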

Assay [8] can be described thus: qHTS assay to identify small molecule antagonists of the estrogen related receptor signaling pathway with the pleiotropic PPARgamma coactivator (PGC) from Tox21 10K library (AID 1224841; call rule not given here; further: actives are mostly falling curves and most rising ones were filed inactive; nearly all actives have a fitted effect of over 50% in size; further: potency means the concentration at half of the fitted maximal effect). Put shortly: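 Each well held 2,000 PGC/ERR cells, pre-incubated six hours (37 C, 5% CO2). Test substances in DMSO were added by pin tool and left for 18 h at 37 C before luciferase detection by One-Glo.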

Assay [9] in a line: qHTS assay to identify small molecule agonists of the estrogen related receptor signaling pathway with the pleiotropic PPARgamma coactivator (PGC) from Tox21 10K library (AID 1224842). Further: nearly all actives have a fitted effect of over 15% in size. Put shortly: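 PGC/ERR reporter cells (NTP line) were seeded 2,000 per well, rested 6 h at 37 C/5% CO2, then pin-dosed with compounds in DMSO for 18 h at 37 C; luciferase read by One-Glo luminescence after 30 min at room temperature.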

Assay [10] addresses Thyrotropin receptor (Homo sapiens) (UniProt P16473). The assay is described as follows: qHTS assay to identify small molecule agonists of the thyroid stimulating hormone receptor (TSHR) signaling pathway (AID 1224843; calls by dose curve; further: nearly all actives have a fitted effect of over 45% in size; further: potency means the concentration at half of the fitted maximal effect). Put shortly: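 TSHR-expressing HEK293 cells (800 per well) were exposed to compounds for 30 min at room temperature. cAMP was then detected by HTRF competition with cAMP-d2 and anti-cAMP cryptate, read after 1 h at room temperature. Fifteen concentrations, triplicate.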
On the % scale 0 is the no-effect control and ±100 the full control effect.

Nuclear receptor subfamily 1 group I member 3 (Homo sapiens), sequence (Q14994 whole entry, looked up): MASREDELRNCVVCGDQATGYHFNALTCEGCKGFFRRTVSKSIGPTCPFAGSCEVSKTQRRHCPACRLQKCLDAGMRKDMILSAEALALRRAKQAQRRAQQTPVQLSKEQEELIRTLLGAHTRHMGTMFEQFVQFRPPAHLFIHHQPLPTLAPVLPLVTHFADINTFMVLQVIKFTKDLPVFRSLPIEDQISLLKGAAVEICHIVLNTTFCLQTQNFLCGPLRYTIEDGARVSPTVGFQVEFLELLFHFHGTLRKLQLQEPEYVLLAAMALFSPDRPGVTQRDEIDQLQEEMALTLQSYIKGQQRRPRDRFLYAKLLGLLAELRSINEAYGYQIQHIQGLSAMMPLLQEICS
Luciferin 4-monooxygenase (Photinus pyralis), sequence (P08659 whole entry, looked up): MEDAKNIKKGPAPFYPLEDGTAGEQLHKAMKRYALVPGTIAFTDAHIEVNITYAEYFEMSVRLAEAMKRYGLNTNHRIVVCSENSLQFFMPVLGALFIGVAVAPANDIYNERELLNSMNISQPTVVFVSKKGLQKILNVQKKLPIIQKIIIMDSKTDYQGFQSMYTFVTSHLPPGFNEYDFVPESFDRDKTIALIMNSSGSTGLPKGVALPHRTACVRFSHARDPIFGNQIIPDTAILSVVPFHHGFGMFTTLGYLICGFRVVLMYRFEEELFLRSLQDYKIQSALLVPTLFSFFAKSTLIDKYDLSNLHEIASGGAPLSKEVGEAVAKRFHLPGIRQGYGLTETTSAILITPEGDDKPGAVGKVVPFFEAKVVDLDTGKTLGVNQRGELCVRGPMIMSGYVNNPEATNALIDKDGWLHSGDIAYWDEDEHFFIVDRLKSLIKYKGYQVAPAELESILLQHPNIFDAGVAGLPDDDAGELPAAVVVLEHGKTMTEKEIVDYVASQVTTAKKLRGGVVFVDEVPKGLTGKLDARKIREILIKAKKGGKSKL
Thyrotropin receptor (Homo sapiens), sequence (P16473 whole entry, looked up): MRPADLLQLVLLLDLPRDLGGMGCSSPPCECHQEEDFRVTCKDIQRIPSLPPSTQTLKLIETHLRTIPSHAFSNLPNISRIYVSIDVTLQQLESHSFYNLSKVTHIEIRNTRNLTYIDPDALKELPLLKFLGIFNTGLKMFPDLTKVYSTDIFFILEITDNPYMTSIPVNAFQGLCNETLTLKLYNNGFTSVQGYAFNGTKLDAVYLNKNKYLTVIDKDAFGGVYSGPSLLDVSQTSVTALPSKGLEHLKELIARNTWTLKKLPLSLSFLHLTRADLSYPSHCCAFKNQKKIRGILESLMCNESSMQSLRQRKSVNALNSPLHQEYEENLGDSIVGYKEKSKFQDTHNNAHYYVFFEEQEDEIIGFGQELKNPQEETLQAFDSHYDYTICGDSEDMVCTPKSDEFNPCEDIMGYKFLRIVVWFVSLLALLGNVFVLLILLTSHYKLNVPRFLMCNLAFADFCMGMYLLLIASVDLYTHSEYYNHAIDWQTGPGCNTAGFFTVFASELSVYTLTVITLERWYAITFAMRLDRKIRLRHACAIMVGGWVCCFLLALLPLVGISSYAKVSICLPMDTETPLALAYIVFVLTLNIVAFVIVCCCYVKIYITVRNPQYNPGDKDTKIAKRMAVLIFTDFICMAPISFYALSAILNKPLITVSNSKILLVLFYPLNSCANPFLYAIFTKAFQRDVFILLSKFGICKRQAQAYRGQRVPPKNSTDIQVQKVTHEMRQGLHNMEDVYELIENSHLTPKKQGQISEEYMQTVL

Turning to `CCOc1nc2cccc(C(=O)OC(C)OC(=O)OC3CCCCC3)c2n1Cc1ccc(-c2ccccc2-c2nn[nH]n2)cc1` (configuration not stated), the Potency is 54.4 µM (active) in assay [1], 56.4 µM (active) in assay [2], 43.2 µM (active) in assay [7] and 54.4 µM (active) in assay [8]. The Potency result in assay [3], in assay [4], in assay [5], in [6], in assay [9] and in assay [10] was “inactive” throughout.
In the case of `CC(C)(C)C(=O)OCOC(=O)[C@@H]1N2C(=O)[C@@H](NC(=O)[C@H](N)c3ccccc3)[C@H]2SC1(C)C`, the Potency result in [1], in [2], in assay [3], in assay [4], in assay [5] and in assay [6] was “inactive” in each case. For the same compound, the Potency result in assay [7], in [8], in assay [9] and in [10] was “inactive” each time.
For `NNC(=O)c1cccc(C(=O)NN)c1`, the Potency entry in assay [1], in assay [2], in assay [3], in assay [4], in [5] and in assay [6] was “inactive” throughout. Further, in assay [7], the Potency entry is “inactive”.
`N#CC1(c2ccc(F)cc2)CCC(=O)CC1`: the Potency entry in [1], in assay [2], in assay [3], in [4], in assay [5] and in [6] was “inactive” in each case. Moreover, the Potency result in assay [7], in assay [8], in [9] and in [10] was “inactive” each time.
With `C[C@H](CCC(=O)O)[C@H]1CC[C@H]2[C@@H]3CC[C@@H]4C[C@H](O)CC[C@]4(C)[C@H]3CC[C@]12C`, the Potency result in assay [1], in assay [2], in [3], in assay [4], in [5] and in [6] was “inactive” in each case. The Potency entry in [7] and in [9] was “inactive” throughout. Besides, in assay [8], the Potency was 68.3 µM (active).
Take `Clc1ccc2nsnc2c1NC1=NCCN1`: the Potency entry in assay [1], in [2], in [3], in [4], in assay [5] and in [6] was “inactive” each time. The Potency entry in [7], in assay [8], in assay [9] and in assay [10] was “inactive” each time.
On to `Cc1cc(O)c(C(C)(C)C)cc1Sc1cc(C(C)(C)C)c(O)cc1C`, for which the Potency in [1] was 30.6 µM (active); in [3], 48.5 µM (active); in assay [4] it was 54.4 µM (active); in assay [5] it was 21.6 µM (active); in assay [7], 30.6 µM (active); in assay [8], 21.6 µM (active). Moreover, in assay [10], the Potency is 9.67 µM (active). Further, the Potency entry in assay [2], in assay [6] and in assay [9] was “inactive” each time.
Take `Cc1c(C)c2c(c(C)c1OC(=O)CCC(=O)O)CC[C@@](C)(CCC[C@H](C)CCC[C@H](C)CCCC(C)C)O2`: the Potency result in assay [1], in [2], in assay [3], in assay [4], in assay [5] and in assay [6] was “inactive” each time. Also, the Potency result in [7], in [8], in assay [9] and in assay [10] was “inactive” each time.
On to `C=CC(=O)OCCn1c(=O)n(CCOC(=O)C=C)c(=O)n(CCOC(=O)C=C)c1=O`, for which the Potency in assay [1] was 17.2 µM (active); in assay [3] it was 48.6 µM (active); in assay [4] it was 19.3 µM (active); in assay [5], 24.3 µM (active); in [7] it was 15.4 µM (active); in assay [8], 15.4 µM (active). The Potency in assay [10] was 27.3 µM (active). The Potency entry in [2], in assay [6] and in [9] was “inactive” each time.
In the case of `COc1cc(/C=C/C(=O)O[C@H]2CC[C@]34C[C@]35CC[C@]3(C)[C@@H]([C@H](C)CCC=C(C)C)CC[C@@]3(C)[C@@H]5CC[C@H]4C2(C)C)ccc1O`, the Potency result in assay [1], in assay [2], in assay [3], in [4], in assay [5] and in assay [6] was “inactive” throughout. In addition, the Potency entry in [7], in assay [8] and in [9] was “inactive” each time.
With `C1CCCC1`, the Potency result in assay [1], in assay [2], in [3], in assay [4], in assay [5] and in assay [6] was “inactive” throughout. For the same compound, the Potency result in assay [7], in [8], in assay [9] and in [10] was “inactive” throughout.
Take `O=CC=C(c1ccccc1)c1ccccc1`: in assay [1], the Potency was 27.5 µM (active). Moreover, the Potency result in assay [2], in assay [3], in [4] and in [5] was “inactive” in each case.
`C[n+]1cc2c3c(ccc2c2ccc4cc5c(cc4c21)OCO5)OCO3`: the Potency in [1] is 2.91 µM (active); in assay [2], 6.74 µM (active); in [3], 2.91 µM (active); in assay [4], 2.59 µM (active); in assay [5], 2.91 µM (active); in assay [7] it was 3.26 µM (active). Further, the Potency in assay [8] is 7.3 µM (active). Besides, the results for the activation in [6], in assay [9] and in [10] were -21.2% [at 19 µM], -34.9% [at 19 µM] and -8.77% [at 19 µM], respectively.
Turning to `CCN(CC)CCCC(C)Nc1c2ccc(Cl)cc2nc2ccc(OC)cc12` (configuration not stated), the Potency in assay [1] is 5.96 µM (active). Also, the Potency entry in assay [2] and in assay [3] was “inactive” throughout.
In the case of `CCc1cc(SCc2sc(-c3ccc(C(F)(F)F)cc3)nc2CN2CCN(c3ccc(OC)cc3)CC2)ccc1OCC(=O)O`, the Potency in assay [1] is 34.4 µM (active); in assay [7], 34.4 µM (active); in [8] it was 19.3 µM (active). For the same compound, the Potency result in [2], in assay [3], in assay [4], in [5], in [6] and in assay [9] was “inactive” in each case.
Consider `CC1(C)CCC(C)(C)c2cc(C(=O)Nc3ccc(C(=O)O)cc3)ccc21`, for which the Potency entry in assay [1], in assay [3], in assay [4], in assay [5], in [6] and in [7] was “inactive” in each case. Besides, the Potency result in assay [8], in assay [9] and in assay [10] was “inactive” throughout. Also, the Potency in assay [2] is 79.6 µM (active).
Consider `Cc1cccc(CN2CCN(C(c3ccccc3)c3ccc(Cl)cc3)CC2)c1` (configuration not stated), for which the Potency result in [1], in assay [2], in assay [3], in assay [4], in assay [5] and in [6] was “inactive” in each case. The Potency entry in [7] and in [9] was “inactive” throughout.
For `CCc1cc(Cc2cc(CC)cc(C(C)(C)C)c2O)c(O)c(C(C)(C)C)c1`, the Potency was 54.5 µM (active) in assay [1]; 61.1 µM (active) in [3]; 61.1 µM (active) in assay [4]; 21.7 µM (active) in assay [5]; 43.3 µM (active) in assay [7]; 27.3 µM (active) in assay [8]. The Potency entry in assay [2], in assay [6], in assay [9] and in assay [10] was “inactive” throughout.
As to `CO[Si](CCCNc1ccccc1)(OC)OC`, the Potency entry in assay [1], in assay [2], in assay [3], in [4], in assay [5] and in assay [6] was “inactive” throughout. Besides, the Potency entry in [7] and in assay [10] was “inactive” each time.
As to `CCCCCCCC[P+](CCCCCCCC)(CCCCCCCC)CCCCCCCC`, the Potency in [1] was 9.63 µM (active); in [2], 62.9 µM (active); in [3], 1.92 µM (active); in assay [4] it was 3.83 µM (active); in [5], 10.8 µM (active); in assay [7], 10.8 µM (active). Also, the Potency entry in [6], in assay [9] and in [10] was “inactive” in each case.
